A short description of experiment [1]: compounds altering circadian rhythm period length – cell-based, LOPAC library, luminescence reporter (AID 2774).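 Further: values are relative to mean of DMSO wells on each plate.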 The following applies: circadian reporter cells, at 7 µM, actives lie on both sides.
Experiment [2] relates to Hepatitis C virus NS3 helicase. As to the kind of experiment: blockers of NS3h binding to ssDNA – biochemical, fluorescence polarization, LOPAC1280 library, primary screen (AID 687035; in the data active means inhibition above about 37%). The following applies: Purified HCV NS3 helicase, Cy5-dT15 ssDNA binding fluorescence polarization; stronger effect = higher value; concentration not given here.
Experiment [3] in a line: compounds altering Cy5-DNA-NS3h complex signal – biochemical, LOPAC1280, artefact control for HCV NS3 helicase inhibitor project (AID 687037). The following applies: Cy5-DNA-NS3h complex fluorescence interference counterscreen.
The nature of experiment [4]: viability loss with induced miR-34 in A549 – imaging, A549 dox-inducible miR-34, nuclei and caspase counts, primary screen (AID 1347080;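 active means compounds whose cell count with miR-34 switched on is under 0.7 times the count with it off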). To be noted: A549 miR-34 inducible, Hoechst nuclei count, 48 h.
Experiment [5] in a line: blockers of cellular phospholipid synthesis – cell-based, LOPAC library, screen 4, primary screen (AID 1347384). To be noted: animal cells, phospholipid biosynthesis inhibition screen; at 10 µM.
Experiment [6] can be described thus: galactose survival enhancers in mitochondrial complex I cybrids – cell-based, galactose medium, ATP luminescence, primary screen (AID 1645843;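 active means z-score of at least 1.8 in each of two replicates, scored against plate mean and spread of sample wells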;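 further: positive z means more ATP and so rescue of galactose-driven cybrid death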). To be noted: complex I mutant cybrid cells, 72 h, stronger effect = higher value.
Where [7] appears, read: stronger effect = lower value, cell number ratio, induced over uninduced.
Where [8] appears, read: measured here: relative caspase fold change +Dox/-Dox.
Setting [9] is: measured here: total cells with miR-34 induction, stronger effect = lower value.
Setting [10] is: measured here: total cells without miR-34 induction.

Structures are written as SMILES. Calls of active or inactive are those of the source. Unless noted, how the calls were made is not given here.

Consider `C[N+](C)(C)CC=O`, for which the period change in experiment [1] was -0.2 h (inactive). The inhibition in experiment [2] was -5% (inactive). Also, the fluorescence ratio (interference) in experiment [3] was 0.9 (inactive). Also, the results for the fold change in experiment [4] (setting [7]) and in experiment [4] (setting [8]) were 1 (inactive) and 1.36, respectively. The cell count in experiment [4] (setting [9]) and in experiment [4] (setting [10]) was 10200 in each case. Moreover, the call in experiment [5] was inactive. For the same molecule, in experiment [6], the z-score was 0.245 (inactive).
For the molecule `N#C/C(=C\c1ccc(O)c(O)c1)C(=O)NCCc1ccccc1`, the period change in experiment [1] was -0.04 h (inactive). Further, the inhibition in experiment [2] is 2% (inactive). The fluorescence ratio (interference) in experiment [3] is 0.9 (inactive). Besides, the results for the fold change in experiment [4] (setting [7]) and in experiment [4] (setting [8]) were 1.09 (inactive) and 0.996, respectively. The cell count in experiment [4] (setting [9]) is 7900; in experiment [4] (setting [10]), 7250. Besides, the result in experiment [5] was inactive. Moreover, the z-score in experiment [6] is -1.06 (inactive).
As to `O=C(O)C1CCNCC1`, the period change in experiment [1] is -0.105 h (inactive). Further, in experiment [2], the inhibition was -2% (inactive). In addition, in experiment [3], the fluorescence ratio (interference) was 1 (inactive). Moreover, the fold change in experiment [4] (setting [7]) was 1.1 (inactive); in experiment [4] (setting [8]) it was 0.954. Also, the values for the cell count in experiment [4] (setting [9]) and in experiment [4] (setting [10]) were 10700 and 9760, respectively. Also, the result in experiment [5] was inactive. Further, in experiment [6], the z-score was 0.31 (inactive).
As to `Oc1ccc(C2CNCc3sccc32)cc1O` (stereo unspecified), in experiment [1], the period change is 0.045 h (inactive). In addition, in experiment [2], the inhibition was 5% (inactive). In experiment [3], the fluorescence ratio (interference) is 1 (inactive). The fold change in experiment [4] (setting [7]) was 0.942 (inactive); in experiment [4] (setting [8]) it was 1.38. Besides, the cell count in experiment [4] (setting [9]) turned out to be 10000; in experiment [4] (setting [10]), 10600. Moreover, the result in experiment [5] was inactive. Besides, the z-score in experiment [6] is -1.29 (inactive).
Regarding `CC(N)=O`, the period change in experiment [1] is -0.19 h (inactive). Also, in experiment [2], the inhibition was 0% (inactive). Also, the fluorescence ratio (interference) in experiment [3] is 0.9 (inactive). Also, the fold change in experiment [4] (setting [7]) is 1.08 (inactive); in experiment [4] (setting [8]) it was 1.34. The cell count was 10600 in experiment [4] (setting [9]) and 9870 in experiment [4] (setting [10]). For the same molecule, the molecule was called inactive in experiment [5]. Also, in experiment [6], the z-score was 1.1 (inactive).
For `CC(O)C(O)[C@H]1CNc2nc(N)[nH]c(=O)c2N1` (stereo partly specified), the period change in experiment [1] is -0.26 h (inactive). The inhibition in experiment [2] is -4% (inactive). Moreover, the fluorescence ratio (interference) in experiment [3] was 1 (inactive). Further, the fold change is 0.979 (inactive) in experiment [4] (setting [7]) and 1.26 in experiment [4] (setting [8]). The cell count came out at 10500 in experiment [4] (setting [9]) and 10800 in experiment [4] (setting [10]). Moreover, the result in experiment [5] was inactive. In experiment [6], the z-score is 0.515 (inactive).
On to `CN1CCc2ccccc2Cc2[nH]c3ccccc3c2CC1`, for which, in experiment [1], the period change is -0.08 h (inactive). Moreover, the inhibition in experiment [2] is -2% (inactive). In experiment [3], the fluorescence ratio (interference) is 1 (inactive). Also, the values for the fold change in experiment [4] (setting [7]) and in experiment [4] (setting [8]) were 1.04 (inactive) and 0.882, respectively. Moreover, the cell count in experiment [4] (setting [9]) is 9860; in experiment [4] (setting [10]), 9460. For the same molecule, the molecule was called inactive in experiment [5]. In addition, the z-score in experiment [6] was -0.35 (inactive).
On to `CN1CCC2(CCN3CCc4c(oc5ccccc45)C3C2)N(C)C1=O` (stereo unspecified), for which the period change in experiment [1] was 0.125 h (inactive). For the same molecule, the inhibition in experiment [2] is 3% (inactive). Further, in experiment [3], the fluorescence ratio (interference) is 1 (inactive). For the same molecule, the fold change in experiment [4] (setting [7]) is 1.04 (inactive); in experiment [4] (setting [8]), 0.751. Besides, the cell count in experiment [4] (setting [9]) was 7560; in experiment [4] (setting [10]) it was 7300. In addition, the outcome in experiment [5] was inactive. Besides, the z-score in experiment [6] was -0.87 (inactive).
With `NC(CCCP(=O)(O)O)C(=O)O` (stereo unspecified), in experiment [1], the period change is 0.105 h (inactive). Further, the inhibition in experiment [2] was -3% (inactive). Further, the fluorescence ratio (interference) in experiment [3] was 1 (inactive). Moreover, the fold change in experiment [4] (setting [7]) is 1.08 (inactive); in experiment [4] (setting [8]), 1.92. For the same molecule, the values for the cell count in experiment [4] (setting [9]) and in experiment [4] (setting [10]) were 10400 and 9550, respectively. The molecule was called inactive in experiment [5]. Besides, in experiment [6], the z-score was 0.21 (inactive).
Consider `C=CCn1c(=O)c2c(nc(-c3ccc(S(=O)(=O)O)cc3)n2C)n(C)c1=O`, for which the period change in experiment [1] was -0.155 h (inactive). For the same molecule, the inhibition in experiment [2] is -3% (inactive). Moreover, in experiment [3], the fluorescence ratio (interference) is 1 (inactive). Further, the fold change in experiment [4] (setting [7]) is 1.02 (inactive); in experiment [4] (setting [8]), 2.49. Also, the results for the cell count in experiment [4] (setting [9]) and in experiment [4] (setting [10]) were 10300 and 10100, respectively. Further, the outcome in experiment [5] was inactive. Moreover, the z-score in experiment [6] is 0.335 (inactive).
Regarding `CCCC[C@@]1(C2CCCC2)Cc2cc(OCC(=O)O)c(Cl)c(Cl)c2C1=O`, the period change in experiment [1] is -0.06 h (inactive). Besides, in experiment [2], the inhibition is 0% (inactive). The fluorescence ratio (interference) in experiment [3] was 1 (inactive). Moreover, the results for the fold change in experiment [4] (setting [7]) and in experiment [4] (setting [8]) were 0.958 (inactive) and 1.45, respectively. The results for the cell count in experiment [4] (setting [9]) and in experiment [4] (setting [10]) were 8870 and 9260, respectively. Besides, the molecule was classed as inactive in experiment [5]. Moreover, the z-score in experiment [6] was 2.93 (active).
As to `OC1(c2ccc(Cl)cc2)CCN(Cc2c[nH]c3ccccc23)CC1`, in experiment [1], the period change is 0.165 h (inactive). For the same molecule, the inhibition in experiment [2] was -8% (inactive). Further, the fluorescence ratio (interference) in experiment [3] is 0.9 (inactive). The fold change in experiment [4] (setting [7]) is 1.01 (inactive); in experiment [4] (setting [8]), 1.16. The cell count in experiment [4] (setting [9]) amounted to 7020; in experiment [4] (setting [10]) it was 6940. For the same molecule, the call in experiment [5] was inactive. Also, the z-score in experiment [6] is -0.735 (inactive).
With `Cn1ccnc1`, in experiment [1], the period change was 0.39 h (inactive). In addition, the inhibition in experiment [2] is -2% (inactive). The fluorescence ratio (interference) in experiment [3] is 0.9 (inactive). The fold change in experiment [4] (setting [7]) is 1.1 (inactive); in experiment [4] (setting [8]), 0.769. Also, the cell count in experiment [4] (setting [9]) came out at 11100; in experiment [4] (setting [10]), 10000. Moreover, the molecule was classed as inactive in experiment [5]. Moreover, in experiment [6], the z-score was 0.675 (inactive).
Consider `Nc1nc(Cl)nc2c1ncn2[C@@H]1O[C@H](CO)[C@H](O)C1O` (stereo partly specified), for which the period change in experiment [1] was -0.125 h (inactive). Moreover, in experiment [2], the inhibition was 0% (inactive). Besides, in experiment [3], the fluorescence ratio (interference) is 1 (inactive). The results for the fold change in experiment [4] (setting [7]) and in experiment [4] (setting [8]) were 1.07 (inactive) and 1.14, respectively. Besides, the cell count in experiment [4] (setting [9]) is 1860; in experiment [4] (setting [10]), 1750. The molecule was classed as inactive in experiment [5]. Also, the z-score in experiment [6] is -0.705 (inactive).
`Nc1cc(Cl)c(NC2=NCCN2)c(Cl)c1`: the period change in experiment [1] was 0.07 h (inactive). Moreover, the inhibition in experiment [2] was -4% (inactive). Further, in experiment [3], the fluorescence ratio (interference) was 0.9 (inactive). Moreover, the fold change in experiment [4] (setting [7]) was 1.02 (inactive); in experiment [4] (setting [8]), 1.68. For the same molecule, the cell count in experiment [4] (setting [9]) is 11100; in experiment [4] (setting [10]), 10900. For the same molecule, the molecule was classed as inactive in experiment [5]. The z-score in experiment [6] was 0.705 (inactive).
As for `CCC(=O)N1CCN(C(=O)c2ccccc2)CC1`, in experiment [1], the period change is -0.115 h (inactive). Moreover, the inhibition in experiment [2] was -1% (inactive). The fluorescence ratio (interference) in experiment [3] is 1.1 (inactive). Besides, the fold change was 0.906 (inactive) in experiment [4] (setting [7]) and 1.03 in experiment [4] (setting [8]). For the same molecule, the values for the cell count in experiment [4] (setting [9]) and in experiment [4] (setting [10]) were 9050 and 9990, respectively. Also, the molecule was classed as inactive in experiment [5]. Besides, the z-score in experiment [6] is 0.245 (inactive).
Consider `CCNC(=O)[C@H]1O[C@@H](n2cnc3c(N)nc(NCCc4ccc(CCC(=O)O)cc4)nc32)C(O)[C@H]1O` (stereo partly specified), for which the period change in experiment [1] was 0.1 h (inactive). Moreover, the inhibition in experiment [2] was 0% (inactive). For the same molecule, the fluorescence ratio (interference) in experiment [3] was 1 (inactive). Besides, the values for the fold change in experiment [4] (setting [7]) and in experiment [4] (setting [8]) were 0.963 (inactive) and 1.23, respectively. The results for the cell count in experiment [4] (setting [9]) and in experiment [4] (setting [10]) were 9660 and 10000, respectively. Also, the call in experiment [5] was inactive. In experiment [6], the z-score is 0.485 (inactive).
Take `CCCn1c(=O)[nH]c(=O)c2[nH]cnc21`: the period change in experiment [1] was 0.09 h (inactive). Also, in experiment [2], the inhibition is -1% (inactive). Also, in experiment [3], the fluorescence ratio (interference) is 1 (inactive). For the same molecule, the fold change was 0.996 (inactive) in experiment [4] (setting [7]) and 1.45 in experiment [4] (setting [8]). Besides, the cell count was 9630 in experiment [4] (setting [9]) and 9670 in experiment [4] (setting [10]). Besides, the call in experiment [5] was inactive. In addition, the z-score in experiment [6] was 0.47 (inactive).
On to `Cn1cc(C(F)(F)F)nc1-c1ccc(OCC(O)CNCCOc2ccc(O)c(C(N)=O)c2)cc1` (stereo unspecified), for which the period change in experiment [1] is -0.065 h (inactive). Further, in experiment [2], the inhibition is 0% (inactive). In experiment [3], the fluorescence ratio (interference) is 1 (inactive). In addition, the fold change in experiment [4] (setting [7]) was 0.893 (inactive); in experiment [4] (setting [8]), 1.45. The cell count in experiment [4] (setting [9]) was 9830; in experiment [4] (setting [10]), 11000. The call in experiment [5] was inactive. The z-score in experiment [6] is -0.695 (inactive).

The values above are taken from PubChem BioAssay.
